Screens deposited in PubChem BioAssay by Broad Institute.
PD-1 reversal: reversal of PD-1 mediated T-cell inhibition; primary human CD4 T cells, PD-L1 beads, CellTiter-Glo 96 h; activation, % (no concentration beside the values); 29,000 tested, under 10 active; call rule not given here;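 further: 0% = median vehicle wells and 100% = positive control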
STK33 inh: blocks human STK33 kinase activity; Q9BYT3; ADP-Glo luminescence, MBP substrate; inhibition, % at 12.5 µM; 27,000 tested, 0.44% active; AID 2322; in the data active means inhibition above about 20%; inconclusive means no clear call, values can overlap the other calls
Target sequence (Q9BYT3 whole entry, looked up): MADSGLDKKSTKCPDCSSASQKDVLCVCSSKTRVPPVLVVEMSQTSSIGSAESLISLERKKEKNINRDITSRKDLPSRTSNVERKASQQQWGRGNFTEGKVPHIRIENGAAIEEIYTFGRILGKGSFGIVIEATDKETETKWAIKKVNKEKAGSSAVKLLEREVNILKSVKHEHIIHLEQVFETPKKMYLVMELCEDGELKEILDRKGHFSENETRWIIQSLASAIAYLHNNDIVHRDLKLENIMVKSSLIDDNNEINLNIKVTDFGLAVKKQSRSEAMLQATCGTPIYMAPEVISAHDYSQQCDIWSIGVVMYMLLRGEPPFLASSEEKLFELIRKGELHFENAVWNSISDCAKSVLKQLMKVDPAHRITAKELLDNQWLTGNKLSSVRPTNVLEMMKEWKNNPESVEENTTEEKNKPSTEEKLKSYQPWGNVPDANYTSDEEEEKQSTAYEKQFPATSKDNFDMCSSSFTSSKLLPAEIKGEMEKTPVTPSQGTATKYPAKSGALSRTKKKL
NOMO-1 viab: STK33 inhibitor candidate reducing NOMO-1 cell viability | inhibition, % (concentration not given with the values) | NOMO-1 AML viability, CellTiter-Glo luminescence, 72 h | 37,000 tested, 7.5% active | AID 2330; in the data active means inhibition above about 80%; inconclusive means no clear call, values can overlap the other calls
* hit, by the source's call; ? = inconclusive; · = not tested or not shown. Only a selection was taken, and hits are over-represented in it overall.

SMILES | PD-1 reversal | STK33 inh | NOMO-1 viab
COC(=O)CSc1nnc(-c2cccs2)n1-c1ccc(Cl)cc1 | 0 | 3 | 101*
Cc1ccc(S(=O)(=O)Nc2ccc3c(c2)CC(=O)N([C@H](C)CO)C[C@@H](C)[C@H](CN(C)Cc2ccc(Cl)c(Cl)c2)O3)cc1 | 0 | 5 | 59
COc1ccc(Cl)cc1NC(=O)CN(c1cccc(F)c1)S(C)(=O)=O | · | -6 | 30
CCOc1ccc(N2C(=O)CC(SCc3nc4ccccc4[nH]3)C2=O)cc1 (centres undefined) | · | 0 | -9
Cc1ccc(OCC(=O)Oc2cccc(NC3=NS(=O)(=O)c4ccccc43)c2)cc1 | 1 | 5 | -5
COc1cccc(Oc2coc3cc(OCC(N)=O)ccc3c2=O)c1 | 0 | -3 | -1
COc1ccc(C)cc1NC(=O)CSc1n[nH]c(-c2ccc(Cl)cc2)n1 | 0 | 2 | -10
C[C@H](CO)N1C[C@H](C)[C@H](CN(C)Cc2ccc(-c3ccccc3)cc2)Oc2c(NC(=O)c3ccncc3)cccc2C1=O | · | -5 | 54
CC(=O)Nc1ccc(NS(=O)(=O)c2ccc(C)cc2[N+](=O)[O-])cc1 | 0 | 2 | 21
Cc1ccc2c(C)c(C(=O)Nc3sc4c(c3C(=O)NCC3CCCO3)CCCC4)oc2c1 (centres undefined) | · | 1 | 114*
O=C1O[C@@H](c2ccccc2)[C@@H](c2ccccc2)N2[C@@H](c3ccccc3OCCO)[C@]3(C(=O)Nc4ccc(C#CC5=CCCCC5)cc43)[C@@H](C(=O)NC[C@H](O)c3ccccc3)[C@H]12 | · | 11 | ·
COc1cc2c(cc1NC(=O)CCOc1ccccc1C)oc1ccccc12 | · | 0 | 7
C[C@@H]1CN([C@H](C)CO)C(=O)Cc2cc(NC(=O)CCN3CCOCC3)ccc2O[C@@H]1CN(C)Cc1ccc(C(=O)O)cc1 | 1 | 0 | -6
Cc1ccc(S(=O)(=O)Nc2ccc3c(c2)CC(=O)N([C@@H](C)CO)C[C@@H](C)[C@@H](CN(C)Cc2ccc(-c4ccccc4)cc2)O3)cc1 | -3 | 9 | 124*
O=C1O[C@H](c2ccccc2)[C@H](c2ccccc2)N2[C@H]1[C@@H](C(=O)N1CCCCCCC1)[C@]1(C(=O)Nc3ccc(C#CCCO)cc31)[C@H]2c1ccccc1OCCO | · | 22* | ·
C[C@H](CO)N1C[C@H](C)[C@H](CN(C)Cc2ccncc2)Oc2ccc(NC(=O)NC3CCCCC3)cc2C1=O | 0 | · | 105*
C[C@H]1CN([C@@H](C)CO)C(=O)c2cccc(NC(=O)C3CCCCC3)c2O[C@H]1CN(C)Cc1ccc(C(=O)Nc2ccccc2N)cc1 | -4 | · | 127*
COc1cc(/C=C2/SC(=Nc3cc(C)cc(C)c3)NC2=O)cc(Br)c1OC | 2 | 0 | 120*
C[C@@H]1CN([C@@H](C)CO)C(=O)c2cccc(NC(=O)Nc3ccc4c(c3)OCO4)c2O[C@H]1CN(C)Cc1ccc2c(c1)OCO2 | -10 | · | 93*
C=C1C(=O)O[C@@H]2[C@H]3C(C)=CC(=O)C3=C(C)C[C@H](O[C@@H]3O[C@H](CO)[C@@H](O)[C@H](O)[C@H]3O)[C@@H]12 | 2 | -6 | 3
O=C(Nc1ccc(C2=NCCO2)cc1)c1ccc(C(F)(F)F)cc1 | 1 | · | 38
Cc1cc(=O)[nH]c(SCCOc2ccccc2C#N)n1 | 0 | 0 | -17
C[C@@H]1CN([C@H](C)CO)C(=O)c2cc(NC(=O)c3ccncc3)ccc2O[C@H]1CN(C)Cc1ccc(-c2ccccc2)cc1 | -2 | · | 93*
CC(C)(C)C(=O)CSc1ncnc2sc3c(c12)CCCC3 | -2 | -1 | 20
CCOC(=O)COc1cccc(-c2nc3ccccc3s2)c1 | -2 | -2 | 18
SMILES | PD-1 reversal | STK33 inh | NOMO-1 viab
O=C(c1ccccc1)c1ccccc1C(=O)c1ccccc1 | -2 | 3 | 7
C[C@@H]1CN([C@@H](C)CO)C(=O)Cc2cc(NC(=O)Nc3ccc(C(F)(F)F)cc3)ccc2O[C@@H]1CN(C)Cc1ccc2c(c1)OCO2 | · | 0 | 122*
C[C@@H]1CN([C@@H](C)CO)C(=O)c2cccc(NC(=O)Nc3ccc4c(c3)OCO4)c2O[C@@H]1CN(C)CC1CCCCC1 | 0 | · | 15
C[C@@H]1CN([C@@H](C)CO)C(=O)c2cc(NC(=O)Cc3cn(C)c4ccccc34)ccc2O[C@H]1CN(C)Cc1ccc(Oc2ccccc2)cc1 | · | · | 56
CC1(C)OC(=O)C(=Cc2ccoc2)C(=O)O1 | -1 | · | 38
C[C@@H]1CN([C@@H](C)CO)C(=O)c2cc(NC(=O)Nc3ccc(F)cc3)ccc2O[C@H]1CN(C)C(=O)Nc1ccc(C(F)(F)F)cc1 | -1 | -2 | 61
C/C(=C\CC(C)(C)CCC(=O)c1ccoc1)C(=O)O | 1 | -5 | -1
[N-]=C=N[n+]1ccc2ccccc2c1C(=O)c1ccc(Cl)cc1 | -5 | 0 | 52
C[C@@H]1CCCCO[C@@H](CN(C)C(=O)Nc2ccc(C(F)(F)F)cc2)[C@@H](C)CN([C@H](C)CO)C(=O)c2cc(NC(=O)Nc3ccc4c(c3)OCO4)ccc2O1 | 0 | 1 | 58
C[C@H](CO)N1C[C@H](C)[C@H](CN(C)Cc2ccc(C(=O)Nc3ccccc3N)cc2)Oc2c(NC(=O)C3CC3)cccc2C1=O | -1 | · | 122*
CCCCc1c(-c2ccc(O)cc2)[nH]c2nccnc12 | -3 | 57* | 83*
CC(=O)NC(c1ccccc1)c1ccccc1 | 1 | · | 27
Cc1noc(C)c1NC(=O)Nc1cccc2c1O[C@@H](CN(C)S(C)(=O)=O)[C@H](C)CN([C@H](C)CO)C2=O | 1 | · | 18
S=c1nc(-c2ccco2)n(Cc2ccccc2)c(=S)n1C(=NCc1ccccc1)c1ccco1 | -1 | · | 8
C[C@H](CO)N1C[C@H](C)[C@H](CN(C)Cc2ccc(Oc3ccccc3)cc2)Oc2c(NC(=O)Nc3cccc4ccccc34)cccc2C1=O | -11 | · | 122*
CS(=O)(=O)N(CC(=O)NC1CCCCC1)c1cc(Cl)c(Cl)cc1Cl | · | -1 | 4
COC(=O)C1=CN(C2CC2)C=C(C(=O)OC)C1c1ccccc1 | -1 | · | 48
Cc1ccc(S(=O)(=O)Nc2ccc3c(c2)C(=O)N([C@@H](C)CO)C[C@H](C)[C@H](CN(C)Cc2ccc(C(=O)Nc4ccccc4N)cc2)O3)cc1 | -1 | · | 110*
COc1ccc(NC(=O)Nc2cccc3c2O[C@H](CN(C)Cc2ccc(Cl)c(Cl)c2)[C@H](C)CN([C@H](C)CO)C3=O)cc1 | -2 | · | 59
C[C@H]1CN([C@@H](C)CO)C(=O)Cc2cc(NS(=O)(=O)c3ccc(F)cc3)ccc2O[C@@H]1CN(C)Cc1ccc(Oc2ccccc2)cc1 | -2 | 10 | 96*
O=C1O[C@H](c2ccccc2)[C@H](c2ccccc2)N2[C@H]1[C@@H](C(=O)N1CCN(c3ncccn3)CC1)[C@]1(C(=O)Nc3ccc(C#CC4(O)CCCCCC4)cc31)[C@H]2c1ccccc1OCCO | · | 9 | ·
COc1cc(F)ccc1S(=O)(=O)NC1CC(C)(C)NC(C)(C)C1 | · | -1 | 13
C[C@@H]1CN([C@H](C)CO)C(=O)c2cccc(NC(=O)C3CC3)c2O[C@@H]1CN(C)Cc1ccc(C(F)(F)F)cc1 | 1 | · | -1
